Consider 70 compounds from ChEMBL document CHEMBL4513216, “Probing the Open Global Health Chemical Diversity Library for Multistage-Active Starting Points for Next-Generation Antimalarials” (ACS Infect Dis, 2020).

Among all 69,000 compounds or so, about 8,600 (12%) showed an effect of 50% or more. The full list was thinned out, with strong results kept by preference.

For this experiment, the system named is Plasmodium berghei. Kind of experiment: Screen against P. berghei liver stage (PbLuc), transformed with Luciferase, at 10uM. In kind it is functional, HepG2. Conditions: tested at 10 uM.
Turning to `Cc1cnn(CC2CCCN2C(=O)CCc2cscn2)c1` (stereo not given), the INHIBITION amounted to 19.965%. In the case of `COCc1ncn2c1CN(S(=O)(=O)Cc1ccc(C)cc1)CC2` it was -0.55%; in that of `O=C(c1ccncc1)N1CCCC(c2cc(C(F)F)n3ncnc3n2)C1` (stereo not given), 35.2%. In the case of `CC(C)c1nc(O)c2nnn(C[C@H]3CCCN(Cc4ccsc4)C3)c2n1` it was 32.3%.

For the compound `CCCS(=O)(=O)N1C[C@@H]2C[C@H](C(=O)N3CCN(C)CC3)[C@H](C1)O2`, the INHIBITION is given as 21.1%. In the case of `CCCc1cc(NC2CCc3nc(C(C)C)nn3C2)n2ncnc2n1` (stereo not given), the INHIBITION is reported as -5.65%. Next, `CCc1nc2n(n1)CC(Nc1cc(C)nc3ncnn13)CC2` (stereo not given): 3.95%; `CN(Cc1cnn(C)c1)C(=O)NCc1nnc2n1CCC2`: -22.6%. Next, `C[C@H]1CN(c2ccccn2)C[C@@]12CCN(Cc1cccnc1)C2=O`: 48.4%; `COCCN1CCO[C@@H]2CN(Cc3sccc3C)C[C@@H]2C1`: 24.6%; `Cc1ccc(NC2CCN(C(=O)c3ccc(Cl)cc3F)CC2)nn1`: 37.9%. Next, `O=S(=O)(c1cccs1)N1Cc2nc(CN3CCCC3)oc2C1`: 67.5%; `Cc1ccc(N(C)[C@@H]2CC[C@@H]3CN(C(=O)Cc4cccs4)C[C@@H]32)nn1`: -3.02%.

Turning to `Cc1nn(C)cc1-c1cc(C(=O)NCC(C)(C)c2ccc(F)cc2)n[nH]1`, the INHIBITION is listed as 5.75%. Next, `O=C1NC2(Cc3ccccc31)CN(CC1CCOCC1)C2`: 35%. On to `Cc1nnc(CN2CCC3(CCC(=O)N(C4CCC(O)CC4)C3)CC2)o1` (stereo not given), for which the INHIBITION stood at 26%. As for `O=C(NC1CCc2nccn2C1)c1ccc(NC2CC2)nc1` (stereo not given), the INHIBITION is on record as 7.58%. As for `CCOc1nnc(CN(CC)CC(=O)NC(C)(C)C)s1`, the INHIBITION is recorded as 24.7%. Next, `Cc1cc(CNC(=O)N2CCc3ccccc3C2CO)c(C)o1` (stereo not given): 2.43%. Next, `CC(C)(O)CCc1cccc(C(=O)N2CCC3(CCOCC3)CC2)c1`: -147%; `Cc1ncc(C(=O)N2CCCC(C(=O)CCc3ccccc3)C2)s1` (stereo not given): 16.3%; `NC1CCN(S(=O)(=O)c2ccc(C(=O)N3CCSCC3)cc2)C1` (stereo not given): 2.49%. Turning to `CCOc1nnc(CN2CCCC(c3nc4ccccc4[nH]3)C2)s1` (stereo not given), the INHIBITION is 22.8%.

Consider `COCC(=O)N1CCC2(COCc3cnc(-c4ccccc4)nc32)C1` (stereo not given), for which the INHIBITION is on record as -22.4%. Next, `c1cnn(-c2ccc(CCNC3CCN(C4CC4)C3)cc2)c1` (stereo not given): 14.2%; `Cc1noc(CCCC(=O)NCC2CCS(=O)(=O)C2)n1` (stereo not given): -7.35%; `Cc1cc(C(=O)N2CCCC(n3cncn3)C2)on1` (stereo not given): -23.9%. In the case of `CC1CN(C)CCN1C(=O)Nc1nc(-c2ccc[nH]2)cs1` (stereo not given), the INHIBITION is 6.33%. For the compound `COc1cc(C)cc(OC)c1C(C(=O)O)N(C)Cc1c(C)nn(C)c1C` (stereo not given), the INHIBITION stood at 9.56%. As to `O=C(c1cnccn1)N1C[C@@H](OCc2ccncc2)[C@@H]2OCCC[C@@H]21`, the INHIBITION was 33%. In the case of `CC(C)c1n[nH]c(C2CN(C(=O)c3csnn3)CCO2)n1` (stereo not given) it was 52.7%. `CCS(=O)(=O)N1CCC2(CC1)CN(c1cncnc1)C(=O)CO2`: the INHIBITION was 14.1%. In the case of `CCOCc1nc(-c2cccc(OC)c2OC)n(C2CCN(C)CC2)n1` it was 21.2%. Regarding `O=C(NCC1CC1)Nc1cnc2ccc(F)cc2c1O`, the INHIBITION is 23.2%. For the compound `CN1CCCC(CNS(=O)(=O)N2CCc3ccccc3C2)C1` (stereo not given), the INHIBITION amounted to 57.8%. In the case of `CSc1nccc(N2CCC3(CCCN(CCc4ccccc4)C3)C2)n1` (stereo not given) it was 85.2%; in that of `CN(C)CCOCC1CN(Cc2cccs2)Cc2ccnn2C1` (stereo not given), 33.4%; in that of `CNc1nccc(-c2cn(C)nc2C)n1`, 29.4%.

For the compound `CC(C)Nc1nc(-c2ccccc2)nc2c1CCN(C(=O)CC#N)CC2`, the INHIBITION was found to be 72%. Next, `Cc1ncsc1C(=O)N(Cc1cccs1)C1CC1`: 6.25%; `N#Cc1ccc(CS(=O)(=O)NC(=O)COc2ccc3c(c2)CCC3)cc1`: -57.66%; `c1ccc(N2CCC(c3ccncc3)CC2)cc1`: 65.2%. Next, `CC(C)C[C@H]1CN(c2nc3c(cc2C(N)=O)CCC3)CC[C@@]1(C)O`: -22.5%; `COc1ccc(OCCc2cc(C3CCN(CC(C)C)C3)n[nH]2)cc1` (stereo not given): 15.15%; `Cc1ccc(S(=O)(=O)CCC(=O)NCc2nnc3n2CCC3)cc1`: -2.34%.

Consider `O=S1(=O)COCCN1Cc1ccc(F)cc1Cl`, for which the INHIBITION is reported as 33.9%.

Regarding `CCc1c(C)nc2cc(C3CCN(Cc4ccccc4F)C3)nn2c1O` (stereo not given), the INHIBITION was determined as 85.9%. Next, `O=C(CCc1ccc(F)cc1)NCc1ccnc(NC2CC2)c1`: 53.3%; `Cc1n[nH]c(C)c1CC(=O)NCc1ccccc1Cl`: 64.8%. For `COC[C@]1(O)CCN(C2CCN(c3ccc(Cl)cc3)CC2)CC1(C)C`, the INHIBITION is given as 29.4%.

`NC(=O)C1=NC2=NS(=O)(=O)c3ccccc3N2N1Cc1ccccc1Cl`: the INHIBITION amounted to 30.8%.

In the case of `CCc1nc(C2CCCN(C(=O)c3ccc4[nH]cnc4c3)C2)no1` (stereo not given), the INHIBITION came to 5.7%. With `Cc1nc2n(n1)CC(NCC(=O)NCCC1=CCCCC1)CC2` (stereo not given), the INHIBITION came to 40.4%.

Turning to `Cc1cccc(CN2C[C@@H]3CN(C(=O)NC(C)C)C[C@@H]3C2=O)n1`, the INHIBITION was determined as -31.9%. In the case of `Oc1ccccc1-c1n[nH]c(C2CCCO2)n1` (stereo not given) it was -3.11%; in that of `OCc1cccc(CNCc2cccc3c2OCCO3)c1`, -33.4%. Next, `CS(=O)(=O)Cc1ccc(CNC(=O)N2CCC(C(N)=O)C2)cc1` (stereo not given): 2.97%; `CCn1ccnc1CN1CCCC(CO)(CCCc2ccccc2)C1` (stereo not given): 3.68%; `COC(=O)Nc1ccc(CNc2cncc(-n3cccn3)n2)cc1`: 3.73%. Next, `CCC[C@@H]1CN(Cc2cc(C#N)n(C)c2C)C[C@H]1NS(C)(=O)=O`: 64.4%; `CNC(=O)c1ccccc1NCc1ncnn1C`: 20%; `NC(=O)COc1ccc(CN2CCC(O)(CN3CCCCC3)C2)cc1Cl` (stereo not given): 50.5%. Regarding `COc1ccc(C)cc1C(C)NS(=O)(=O)c1ccc2c(c1)CCC(=O)N2` (stereo not given), the INHIBITION is recorded as 54.5%. `CNC(=O)CN1CCOCC12CCN(CCc1ccccc1)CC2`: the INHIBITION was 38.1%. Take `COc1cc(F)c(CN2CC[C@@](O)(C3CC3)[C@H](C)C2)cc1OC`: the INHIBITION worked out at -39.2%. Regarding `COC(=O)CN(C(=O)c1ccc(-n2ccnc2)cc1)C1CCCC1`, the INHIBITION is reported as 0.566%. Consider `Cc1cccc(CN(Cc2nc3c(cnn3C)c(=O)[nH]2)C2CC2)c1`, for which the INHIBITION is 23.7%. In the case of `CCc1cnc(CNC(=O)N2CCCC(c3ncc[nH]3)C2)s1` (stereo not given) it was 40.6%; in that of `COc1ccc(CNC(=O)N2CCN(CC(O)C3CC3)CC2)cc1` (stereo not given), 35%. Next, `CS(=O)(=O)C1CCN(S(=O)(=O)c2ccc(F)c(F)c2)C1` (stereo not given): 21.2%.
